HT1080 IDH1KD tx: qHTS for induction of synthetic lethality in tumor cells producing 2HG: qHTS for the HT-1080-IDH1KD cell line; Potency, µM (doses to about 46.1 µM), for the others: at the highest dose activity, negative = toxicity, most hits filed as cytotoxic; HT-1080 IDH1 knockdown viability, ATP luminescence, 48 h; 360,000 compounds, 2% hits; AID 686971, 2013;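 further: 0% = DMSO wells and -100% = cell-free medium wells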
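CellTiter-Glo luminescence after 48 h compound exposure at 37 degrees C of IDH1-knockdown HT-1080 cells in 5% FBS RPMI. %Activity scaled between DMSO wells and cell-free media wells, with curves fitted and assigned curve classes.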
HepG2 viability: qHTS for Inhibitors of TGF-b: Cytotox Counterscreen. HepG2 CAGA-GFP viability, ATP luminescence, 18 h. Potency, µM (top dose mostly 46.1 µM), for inactives: top-dose activity change, negative = cytotoxicity, most hits filed as cytotoxic. 410,000 compounds, 0.76% hits
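CellTiter-Glo luminescence gave cytotoxicity after 18 hours at 37 degrees C. The cells were HepG2 CAGA-GFP in 1% FBS DMEM, stimulated with 500 pg/mL TGF-beta after compound addition. %Activity was normalised to no-cell wells (complete cell-killing) and DMSO (no toxicity), and curves were fitted and classified.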
TDP1 cell CPT: qHTS for Inhibitors of human tyrosyl-DNA phosphodiesterase 1 (TDP1): qHTS in cells in presence of CPT | chicken DT40 Tdp1-/-;hTDP1 cells + 20 nM CPT, ATP luminescence, 48 h | 420,000 compounds, 12% hits | AID 686979, 2013 | Potency, µM (doses to about 46.2 µM), for inactives: top-dose activity change, negative = growth inhibition, usual class: inhibitors; further: on the % scale 0 is the no-effect control and ±100 the full control effect; nearly all actives have a fitted effect of over 55% in size
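Cell growth measured by CellTiter-Glo luminescence after a minimum 48 h, 37 C compound exposure with 20 nM CPT in Tdp1-knockout DT40 cells stably expressing hTDP1, seeded 400/well; qHTS titration format.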
HT1080NT lethal: qHTS for induction of synthetic lethality in tumor cells producing 2HG: qHTS for the HT-1080-NT fibrosarcoma cell line; Potency, µM (top dose mostly 46.1 µM), for the others: top-dose activity, negative = less viability, usual class: cytotoxic; HT-1080-NT fibrosarcoma viability, CellTiter-Glo ATP luminescence, 48 h; 360,000 compounds, 1.6% hits;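 further: NT is the 2HG producing partner of a matched IDH1 knockdown line; 0% = DMSO-treated cells and -100% = media-only wells without cells; nearly all actives have a fitted effect of over 55% in size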
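A 48-hour cytotoxicity screen used HT-1080-NT cells plated 2 hours before compound delivery. ATP-based CellTiter-Glo luminescence measured viability, normalized to DMSO and no-cell controls.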
TGFb inhibitor: qHTS for Inhibitors of TGF-b; HepG2 CAGA-GFP TGF-b/SMAD3 reporter, GFP fluorescence, 18 h; TGF-beta stimulated, 500 pg/mL final; Potency, µM (highest dose often 46.1 µM), for the others: at the top dose activity, negative = inhibition, actives largely listed as inhibitors; 410,000 compounds, 1.2% hits; AID 588855, 2011; further: on the % scale 0 is the no-effect control and ±100 the full control effect; nearly all actives have a fitted effect of over 65% in size
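Per well, imaged GFP fluorescence of HEPG2 CAGA-GFP cells gives the signal; cells get compound, then TGF-beta (500 pg/mL final), 18 h at 37 degrees C; %Activity versus -TGF-beta and +DMSO controls.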
DT40 TDP1 no CPT: qHTS for Inhibitors of human tyrosyl-DNA phosphodiesterase 1 (TDP1): qHTS in cells in absence of CPT; DT40 Tdp1-/- hTDP1 cells, no CPT, ATP luminescence, 48 h; Potency, µM (series often up to 46.2 µM), for the others: at the top dose activity change, negative = growth inhibition, actives largely listed as inhibitors; 420,000 compounds, 15% hits; AID 686978, 2013; further: on the % scale 0 is the no-effect control and ±100 the full control effect; nearly all actives have a fitted effect of over 55% in size
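Compound effects on proliferation are scored in DT40 Tdp1-/-;hTDP1 cells in the absence of CPT. ATP levels (CellTiter-Glo luminescence) are recorded after a ≥48 hr, 37 °C incubation.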
Starred values were filed as active, the others as inactive; ? = inconclusive; . = no result given; [ ] = another dose, or the depositor's remark. Shown are actives, neighbours in structure and some others; about 17% of the full set was active somewhere. The call rests on the fitted dose curve; in most records, active means well fitted curve in the direction sought with a large enough effect; inconclusive means small, poorly fitted or top-dose-only effect, or another doubt; inactive means no such curve, though single readings can be large; an effect the other way counts as inactive or inconclusive. Potency means the concentration at half of the fitted maximal effect.

SMILES | HT1080 IDH1KD tx | HepG2 viability | TDP1 cell CPT | HT1080NT lethal | TGFb inhibitor | DT40 TDP1 no CPT
C/C(=N\NC(=O)c1ccco1)c1ccc(NC(=O)C(F)(F)F)cc1 | -2.0% | -1.2% | 2.2% | -6.8% | 9.8% | 4.0%
COc1ccc2cc(CNC3CCS(=O)(=O)C3)c(-c3ccc(OC)c(OC)c3)nc2c1 (stereo not drawn) | . | . | 4.1%[9.04 µM] | . | . | -3.6%
CC1=Nc2ccccc2/C1=C/c1ccc(N(C)C)cc1 | . | -22.7% | -95.5% | . | ? | 17.8µM*
COc1cc2c(cc1OC)[C@@H](c1ccccc1)CN(C)CC2 | . | . | -20.5% | . | . | 15µM*
O=C(CSc1ncc(-c2ccc(F)cc2)n1Cc1ccco1)Nc1nccs1 | -5.4% | -77.1% | ? | -21.8% | -1.1% | 20.6µM*
COc1ccc(OC)c(NC(=O)CSc2nnc(CNc3ccc(C)cc3C)o2)c1 | 5.0% | -12.0% | ? | 3.5% | -18.9% | ?
CCOC(=O)N1CCN(C(=O)CS(=O)(=O)c2cn(Cc3ccc(Cl)cc3)c3ccccc23)CC1 | -1.7% | -12.3% | 23.1µM* | -2.9% | -11.6% | 16.4µM*
COc1ccc(C)cc1NS(=O)(=O)c1cnc(N)nc1 | . | 4.7% | 2.2% | . | 5.9% | -3.5%
CCCCc1c(-c2ccccc2OC)ncn1C1CCCC1 | ? | . | 18.4µM* | ? | . | 10.3µM*
COc1cc(C#N)c(NC(=S)N2CCN(C(=O)c3ccco3)CC2)cc1OC | 12.8% | -2.4% | -14.8% | 16.3% | 1.9% | -6.2%
O=S(=O)(NCc1ccccc1Cl)c1ccc(-c2cnc(C3CC3)o2)cc1 | . | -36.0% | 3.66µM* | . | ? | 2.91µM*
Cc1ccc(CNS(=O)(=O)c2ccc(-c3cnc(C4CC4)o3)cc2)cc1 | 2.7% | -6.2% | ? | 0.0% | ? | ?
CCOC(=O)c1cc2c(=O)n3ccccc3nc2n(Cc2ccco2)c1=NC(=O)c1cccc(C)c1 | . | -25.8% | 23.1µM* | . | 23.1% | ?
Cc1c(C(=O)OCC(=O)N(C)CC(=O)Nc2ccc(F)cc2)oc2ccccc12 | -3.9% | -2.8% | -11.3% | 2.2% | -21.4% | -21.4%
CCC1CCCCN1c1cc(C)nc2cc(-c3cccc(C)c3)nn12 (stereo not drawn) | ? | -13.6% | ? | ? | ? | 13µM*
CCc1cccc(NC(=O)Cn2nc3c4cc(F)ccc4n(Cc4cccc(C)c4)cc-3c2=O)c1 | . | -13.6% | -3.6% | . | -4.4% | -6.1%
Cc1ccc(N(Cc2cccs2)C(=O)c2ccc(OC(C)C)cc2)cc1 | . | -50.0% | 20.6µM* | . | -16.7% | ?
O=C(Nc1ccccn1)C(=O)Nc1ccccn1 | 1.2% | -4.3% | -3.8% | -5.3% | 2.8% | -13.3%
CC1CC(NC(=O)/C=C/C(=O)O)CC(C)(C)C1 (stereo not drawn) | -9.4% | -25.0% | 5.2% | 0.0% | 0.0% | -13.2%
CCOc1ccc(/C=C/c2ccnc3ccccc23)cc1OCC | . | -61.7% | 10µM* | . | ? | 11.2µM*
O=C(Nc1nc(-c2ccc([N+](=O)[O-])cc2)cs1)C1=COCCO1 | -1.0% | 36.2% | -24.5% | 8.8% | 31.2% | 9.2µM*
NS(=O)(=O)c1ccc(NC(CNS(=O)(=O)c2ccccc2)c2ccccc2)cc1 (stereo not drawn) | 0.8% | -12.4% | -29.1% | 3.1% | -17.5% | -7.8%
Cc1c(-c2ccccc2)oc2c(C(=O)N3CCN(c4ccccc4F)CC3)cccc2c1=O | 11.7% | -4.0% | 20.6µM* | 11.4% | 20.4% | 20.6µM*
Clc1ccc(-c2nnc(-c3ccc(Br)cc3)c(N3CCSCC3)n2)cc1 | 0.5% | -2.6% | 11.6µM* | 0.0% | -0.2% | 11.6µM*
CCC(=O)Nc1ccc(N/C(N)=N/c2nc(C)cc(C)n2)cc1 | -1.8% | -27.1% | 13µM* | -5.3% | ? | 14.6µM*
SMILES | HT1080 IDH1KD tx | HepG2 viability | TDP1 cell CPT | HT1080NT lethal | TGFb inhibitor | DT40 TDP1 no CPT
CCOc1ccccc1NCc1nnc2n1CCCCC2 | . | 5.2% | -1.0% | . | 24.8% | -8.0%
CC(C)=C[C@H]1C[C@H](C)[C@H]2CC[C@H](C)c3c(O[C@@H]4OC[C@@H](O)[C@H](O)C4O)c(O)c(C)c1c32 (stereo partly drawn) | ? | 22.4µM* | -28.8% | ? | ? | ?
C(=C/c1nccc2c1[nH]c1ccccc12)/c1ccc2c(c1)OCO2 | 16.4µM* | -49.3% | 5.62µM* | ? | ? | 11.2µM*
Cc1ccc(NC(=O)Cn2c(=O)n(CCC(C)C)c(=O)c3cccnc32)cc1C | . | -16.0% | ? | . | ? | ?
CCCCC(=O)Nc1cc(Cl)ccc1C(=O)O | -2.2% | 0.4% | -14.4% | 0.2% | 9.8% | -7.2%
O=C(CCN1C(=O)C2CC=CCC2C1=O)Nc1ccc(S(=O)(=O)N2CCCCC2)cc1 (stereo not drawn) | -7.5% | 3.4% | -28.9% | -2.7% | -0.6% | -28.3%
Cc1cc(=O)oc2cc(OC(C)C(=O)NCc3ccccn3)ccc12 (stereo not drawn) | -0.3% | -0.1% | -12.7% | 7.0% | 6.1% | 8.1%
COc1ccc(CNC(=O)C2CCN(S(=O)(=O)c3ccc(F)cc3)CC2)cc1 | . | 6.9% | -29.8% | . | 2.0% | -23.9%
COc1ccc2[nH]c3c(N4CC(C)OC(C)C4)ncnc3c2c1 (stereo not drawn) | -2.1% | -0.9% | ? | -15.0% | 0.3% | 14.6µM*
CC(=O)Nc1cc(-c2ccc(N3CCN(C)CC3)cc2)cn2c(-c3cccc(C(C)=O)c3)cnc12 | -29.1% | -58.5% | ? | -19.4% | ? | ?
CCOc1ccc2c(c1)[C@@H]1C=CC[C@@H]1[C@H](c1ccccc1Cl)N2 | . | -34.0% | -4.4% | . | -21.6% | -16.4%
CCOC(=O)C1(Cc2cccc(OC)c2)CCN(Cc2ccc(OC)c(O)c2)CC1 | -17.9% | -32.0% | ? | -27.1% | 4.8% | ?
CCOc1ccccc1N(CC(=O)NC1CCCCC1)C(=O)c1nsc(Cl)c1Cl | -1.5% | -21.5% | -23.6% | -3.1% | -8.9% | 25.9µM*

Assay outcomes from PubChem BioAssay.
